From article PMC8384837, “Expanding the binding specificity for RNA recognition by a PUF domain”
Substitutions are numbered along the chain they refer to.

Columns and labels:
Experiment in all cases: yeast three-hybrid, YBZ-1, SC-Leu-His + 0.5 mM 3-AT, 4 days
Settings in all cases: tags: N-Gal4 AD-HA kept; label: inside an RPR1-promoter hybrid RNA with tandem MS2 sites; ssRNA
PUM1 PUF domain R1-RYE = PUM1 PUF domain R1-RYE (Homo sapiens, UniProt Q14671 828-1176, S863R;R864Y;Q867E)
How it was run: (§1)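 Each repeat of the Pumilio-1 PUF domain was randomized at its three base-contacting residues, and these libraries were co-expressed from a centromeric plasmid with matching RNA elements in strain YBZ-1. After four days on SC-Leu (input) or SC-Leu-His + 0.5 mM 3-AT (selection), the repeat regions were PCR-amplified and Illumina-sequenced. The interaction score compares variant frequency between input and selection as a log change, computed in log2 with a pseudocount of 1 for absent variants.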

PUM1 PUF domain R1-RGQ = PUM1 PUF domain R1-RGQ (Homo sapiens, UniProt Q14671 828-1176, S863R;R864G)
How it was run: as §1

PUM1 PUF domain R7-RVI = PUM1 PUF domain R7-RVI (Homo sapiens, UniProt Q14671 828-1176, S1079R;N1080V;E1083I)
How it was run: as §1

PUM1 PUF domain R6-MWE = biological target: T1, PUM1 PUF domain R6-MWE (Homo sapiens, UniProt Q14671 828-1176, N1043M;Y1044W;Q1047E)
T1 sequence: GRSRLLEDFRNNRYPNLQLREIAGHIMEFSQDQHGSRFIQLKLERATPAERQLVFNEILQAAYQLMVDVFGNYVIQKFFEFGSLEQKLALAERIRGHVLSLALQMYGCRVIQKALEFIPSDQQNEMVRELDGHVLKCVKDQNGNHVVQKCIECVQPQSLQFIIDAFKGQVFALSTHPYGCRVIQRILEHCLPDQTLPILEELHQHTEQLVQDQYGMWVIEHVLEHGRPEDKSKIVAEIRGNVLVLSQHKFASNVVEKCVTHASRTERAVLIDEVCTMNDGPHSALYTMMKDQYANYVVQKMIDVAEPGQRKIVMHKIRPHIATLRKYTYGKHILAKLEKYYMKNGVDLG
How it was run: as §1

PUM1 PUF domain R5-KLC = PUM1 PUF domain R5-KLC (Homo sapiens, UniProt Q14671 828-1176, C1007K;R1008L;Q1011C)
How it was run: as §1

PUM1 PUF domain R5-LWR = PUM1 PUF domain R5-LWR (Homo sapiens, UniProt Q14671 828-1176, C1007L;R1008W;Q1011R)
How it was run: as §1

PUM1 PUF domain R5-GKC = PUM1 PUF domain R5-GKC (Homo sapiens, UniProt Q14671 828-1176, C1007G;R1008K;Q1011C)
How it was run: as §1

PUM1 PUF domain R3-DFA = PUM1 PUF domain R3-DFA (Homo sapiens, UniProt Q14671 828-1176, C935D;R936F;Q939A)
How it was run: as §1

PUM1 PUF domain R5-GFI = PUM1 PUF domain R5-GFI (Homo sapiens, UniProt Q14671 828-1176, C1007G;R1008F;Q1011I)
How it was run: as §1

PUM1 PUF domain R6-NRR = biological target: T2, PUM1 PUF domain R6-NRR (Homo sapiens, UniProt Q14671 828-1176, Y1044R;Q1047R)
T2 sequence: T1 sequence with M216N, W217R, E220R
How it was run: as §1

PUM1 PUF domain R5-LWG = PUM1 PUF domain R5-LWG (Homo sapiens, UniProt Q14671 828-1176, C1007L;R1008W;Q1011G)
How it was run: as §1

PUM1 PUF domain R4-RHV = PUM1 PUF domain R4-RHV (Homo sapiens, UniProt Q14671 828-1176, N971R;Q975V)
How it was run: as §1

PUM1 PUF domain R4-FGS = PUM1 PUF domain R4-FGS (Homo sapiens, UniProt Q14671 828-1176, N971F;H972G;Q975S)
How it was run: as §1

PUM1 PUF domain R8-YWK = PUM1 PUF domain R8-YWK (Homo sapiens, UniProt Q14671 828-1176, N1122Y;Y1123W;Q1126K)
How it was run: as §1

PUM1 PUF domain R4-INC = PUM1 PUF domain R4-INC (Homo sapiens, UniProt Q14671 828-1176, N971I;H972N;Q975C)
How it was run: as §1

PUM1 PUF domain R5-NSD = PUM1 PUF domain R5-NSD (Homo sapiens, UniProt Q14671 828-1176, C1007N;R1008S;Q1011D)
How it was run: as §1

PUM1 PUF domain R6-CYL = biological target: T3, PUM1 PUF domain R6-CYL (Homo sapiens, UniProt Q14671 828-1176, N1043C;Q1047L)
T3 sequence: T1 sequence with M216C, W217Y, E220L
How it was run: as §1

PUM1 PUF domain R1-KDR = PUM1 PUF domain R1-KDR (Homo sapiens, UniProt Q14671 828-1176, S863K;R864D;Q867R)
How it was run: as §1

PUM1 PUF domain R3-FSE = PUM1 PUF domain R3-FSE (Homo sapiens, UniProt Q14671 828-1176, C935F;R936S;Q939E)
How it was run: as §1

PUM1 PUF domain R3-MWS = PUM1 PUF domain R3-MWS (Homo sapiens, UniProt Q14671 828-1176, C935M;R936W;Q939S)
How it was run: as §1

**Q.** “GGCUAGAACUAGUGGAUCCCCCGGCGCCCGGCGGCUCGAGCCCGGGUAAGUGUAAAUUGUCUGCAUGCCGCCGGGCGCCAUGCCUGCAGGUCGACUCUAGAAAACAUG” was tested. Which binding signal (PUM1 PUF domain R1-RYE) did it give?
**A.** 2.61 log2 enrichment (interaction score)

**Q.** What about the binding signal (PUM1 PUF domain R1-RGQ) of the same sequence?
**A.** 2.29 log2 enrichment (interaction score)

**Q.** With “GGCUAGAACUAGUGGAUCCCCCGGCGCCCGGCGGCUCGAGCCCGGGUAAGUUUAAAUAGUCUGCAUGCCGCCGGGCGCCAUGCCUGCAGGUCGACUCUAGAAAACAUG” as the sequence, how does the binding signal (PUM1 PUF domain R7-RVI) read?
**A.** 2.39 log2 enrichment (interaction score)

**Q.** How did the binding signal (PUM1 PUF domain R6-MWE) turn out when “GGCUAGAACUAGUGGAUCCCCCGGCGCCCGGCGGCUCGAGCCCGGGUAAGUGGAAAUAGUCUGCAUGCCGCCGGGCGCCAUGCCUGCAGGUCGACUCUAGAAAACAUG” was run?
**A.** 4.52 log2 enrichment (interaction score)

**Q.** What does the source list for “GGCUAGAACUAGUGGAUCCCCCGGCGCCCGGCGGCUCGAGCCCGGGUAAGUGUCAAUAGUCUGCAUGCCGCCGGGCGCCAUGCCUGCAGGUCGACUCUAGAAAACAUG”?
**A.** binding signal (PUM1 PUF domain R5-KLC): 2.5 log2 enrichment (interaction score); binding signal (PUM1 PUF domain R5-LWR): 3.23 log2 enrichment (interaction score); binding signal (PUM1 PUF domain R5-GKC): 2.56 log2 enrichment (interaction score)

**Q.** What does the source list for “GGCUAGAACUAGUGGAUCCCCCGGCGCCCGGCGGCUCGAGCCCGGGUAAGUGUAAAUAGUCUGCAUGCCGCCGGGCGCCAUGCCUGCAGGUCGACUCUAGAAAACAUG”?
**A.** binding signal (PUM1 PUF domain R5-GKC): 0.78 log2 enrichment (interaction score); binding signal (PUM1 PUF domain R3-DFA): 6.17 log2 enrichment (interaction score); binding signal (PUM1 PUF domain R5-GFI): 6.14 log2 enrichment (interaction score); binding signal (PUM1 PUF domain R6-NRR): 4.3 log2 enrichment (interaction score); binding signal (PUM1 PUF domain R5-LWG): 2.19 log2 enrichment (interaction score); binding signal (PUM1 PUF domain R4-RHV): 2.5 log2 enrichment (interaction score); binding signal (PUM1 PUF domain R4-FGS): 0.95 log2 enrichment (interaction score)

**Q.** “GGCUAGAACUAGUGGAUCCCCCGGCGCCCGGCGGCUCGAGCCCGGGUAAGUGCAAAUAGUCUGCAUGCCGCCGGGCGCCAUGCCUGCAGGUCGACUCUAGAAAACAUG” was tested. Which binding signal (PUM1 PUF domain R6-NRR) did it give?
**A.** 4.48 log2 enrichment (interaction score)

**Q.** For “GGCUAGAACUAGUGGAUCCCCCGGCGCCCGGCGGCUCGAGCCCGGGUAAGCGUAAAUAGUCUGCAUGCCGCCGGGCGCCAUGCCUGCAGGUCGACUCUAGAAAACAUG”, which binding signal (PUM1 PUF domain R8-YWK) is on record?
**A.** 2.04 log2 enrichment (interaction score)

**Q.** For “GGCUAGAACUAGUGGAUCCCCCGGCGCCCGGCGGCUCGAGCCCGGGUAAGUGUAUAUAGUCUGCAUGCCGCCGGGCGCCAUGCCUGCAGGUCGACUCUAGAAAACAUG”, which binding signal (PUM1 PUF domain R4-INC) is on record?
**A.** 4.14 log2 enrichment (interaction score)

**Q.** What about the binding signal (PUM1 PUF domain R4-RHV) of the same sequence?
**A.** 4.8 log2 enrichment (interaction score)

**Q.** And the binding signal (PUM1 PUF domain R4-FGS)?
**A.** 2.78 log2 enrichment (interaction score)

**Q.** “GGCUAGAACUAGUGGAUCCCCCGGCGCCCGGCGGCUCGAGCCCGGGUAAGUGUUAAUAGUCUGCAUGCCGCCGGGCGCCAUGCCUGCAGGUCGACUCUAGAAAACAUG” was tested. Which binding signal (PUM1 PUF domain R5-NSD) did it give?
**A.** 4.22 log2 enrichment (interaction score)

**Q.** And the binding signal (PUM1 PUF domain R5-LWG)?
**A.** 3.88 log2 enrichment (interaction score)

**Q.** With “GGCUAGAACUAGUGGAUCCCCCGGCGCCCGGCGGCUCGAGCCCGGGUAAGUGAAAAUAGUCUGCAUGCCGCCGGGCGCCAUGCCUGCAGGUCGACUCUAGAAAACAUG” as the sequence, how does the binding signal (PUM1 PUF domain R6-CYL) read?
**A.** 5.18 log2 enrichment (interaction score)

**Q.** Which binding signal (PUM1 PUF domain R1-RYE) does the source give for “GGCUAGAACUAGUGGAUCCCCCGGCGCCCGGCGGCUCGAGCCCGGGUAAGUGUAAAUCGUCUGCAUGCCGCCGGGCGCCAUGCCUGCAGGUCGACUCUAGAAAACAUG” here?
**A.** 1.44 log2 enrichment (interaction score)

**Q.** And the binding signal (PUM1 PUF domain R1-KDR)?
**A.** 3.98 log2 enrichment (interaction score)

**Q.** How did the binding signal (PUM1 PUF domain R3-FSE) turn out when “GGCUAGAACUAGUGGAUCCCCCGGCGCCCGGCGGCUCGAGCCCGGGUAAGUGUAAGUAGUCUGCAUGCCGCCGGGCGCCAUGCCUGCAGGUCGACUCUAGAAAACAUG” was run?
**A.** 3.22 log2 enrichment (interaction score)

**Q.** And the binding signal (PUM1 PUF domain R3-MWS)?
**A.** 5.62 log2 enrichment (interaction score)

**Q.** For “GGCUAGAACUAGUGGAUCCCCCGGCGCCCGGCGGCUCGAGCCCGGGUAAGUGUACAUAGUCUGCAUGCCGCCGGGCGCCAUGCCUGCAGGUCGACUCUAGAAAACAUG”, which binding signal (PUM1 PUF domain R4-RHV) is on record?
**A.** 2.18 log2 enrichment (interaction score)

**Q.** What about the binding signal (PUM1 PUF domain R4-FGS) of the same sequence?
**A.** 2.32 log2 enrichment (interaction score)
